Data taken from the supplement of paper PMC10849652.
Of roughly 8,800 targets only a part is listed; those with a hit were picked by preference. About 0.5% of all pairs of compound and target were hits.

How the values were obtained:
Assay in all cases: log2 fold change, soluble protein after heating vs DMSO (PISA); higher = thermal stabilisation; K562 lysate, 10 uM; active = over 0.2 and 3.5 SD of the protein, either way, in both replicates (recomputed)
erlotinib = compound: C#Cc1cccc(Nc2ncnc3cc(OCCOC)c(OCCOC)cc23)c1 [erlotinib]
How it was run: (§1)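 Quantification was by TMTpro 16plex LC-MS/MS with equalised channel sums, applied to the supernatant after 21,000xg for 90 min. Samples were crude K562 extract at 1 mg/mL protein in PBS pH 7.4 with 1 mM MgCl2, treated with 10 μM compound for 30 min, heated for 3 min across 48°C-58°C, pooled and brought to 0.5% NP-40 at 4°C. Values are log-two fold changes in thermal stability relative to solvent controls, from duplicates.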

[1] = compound: C/C(=N\NC(=O)C1=CC(=CC=C1)S(=O)(=O)N2CCOCC2)/C3=C(C=CC(=C3)Cl)O
How it was run: as §1

[2] = compound: C1=CC(=CC=C1C2=NC3=C(N2)C=C(C=C3)C(=O)N)OC4=CC=C(C=C4)Cl
How it was run: as §1

[3] = compound: C1=CC2=C(C=CC(=C2)/C=C\3/C(=O)NC(=NCC4=CC=CS4)S3)N=C1
How it was run: as §1

[4] = compound: C1=CC2=NC=CN=C2C=C1/C=C/3\C(=O)NC(=O)S3
How it was run: as §1

[5] = compound: C1=CC=C(C=C1)C2=NC(=C(N2)C3=CC=NC=C3)C4=CC(=C(C=C4)Cl)O
How it was run: as §1

[6] = compound: C1=CC=C2C(=C1)C3=NNC4=CC=CC(=C43)C2=O
How it was run: as §1

[7] = compound: C1CCN(C1)C(=O)NC2=CC=CC(=C2)NC3=NC=C(C(=N3)NCCC4=CN=CN4)Br
How it was run: as §1

[8] = compound: C1CN(CCC1(CC2=CC=C(C=C2)Cl)N)C3=NC=NC4=C3C=CN4
How it was run: as §1

IRAK-1-4 Inhibitor I = compound: C1COCCN1CCN2C3=CC=CC=C3N=C2NC(=O)C4=CC(=CC=C4)[N+](=O)[O-] [IRAK-1-4 Inhibitor I]
How it was run: as §1

Measured: log2 fold change

PFKFB2 (UniProt O60825)
UniProt O60825, sequence (O60825 whole entry, looked up): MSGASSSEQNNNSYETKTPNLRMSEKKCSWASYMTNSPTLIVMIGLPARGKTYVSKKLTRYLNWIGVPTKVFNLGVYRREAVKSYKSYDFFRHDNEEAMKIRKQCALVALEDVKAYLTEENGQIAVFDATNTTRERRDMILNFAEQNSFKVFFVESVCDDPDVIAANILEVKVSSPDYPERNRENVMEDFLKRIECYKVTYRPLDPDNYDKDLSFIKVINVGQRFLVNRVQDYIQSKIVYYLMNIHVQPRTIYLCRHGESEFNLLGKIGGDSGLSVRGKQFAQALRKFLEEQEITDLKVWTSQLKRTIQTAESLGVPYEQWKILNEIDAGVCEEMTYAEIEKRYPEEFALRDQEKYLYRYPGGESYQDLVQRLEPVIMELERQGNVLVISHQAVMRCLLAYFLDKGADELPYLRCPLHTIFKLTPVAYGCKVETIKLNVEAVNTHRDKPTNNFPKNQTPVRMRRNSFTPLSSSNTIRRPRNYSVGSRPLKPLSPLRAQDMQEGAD
inactive: erlotinib -0.007 | [1] -0.012 | [2] 0.03 | [3] -0.004 | [4] 0.005 | [5] -0.02 | [6] 0.02 | [7] -0.004 | [8] 0.002 | IRAK-1-4 Inhibitor I -0.001

PUF60 (UniProt Q9UHX1)
inactive: erlotinib 0.001 | [1] 0.003 | [2] -0.01 | [3] 0.011 | [4] -0.018 | [5] -0.018 | [6] 0.01 | [7] 0.003 | [8] 0.003 | IRAK-1-4 Inhibitor I -0.023

PGGT1B (UniProt P53609)
inactive: erlotinib -0.02 | [1] 0.039 | [2] -0.076 | [3] -0.011 | [4] 0.047 | [5] 0.14 | [6] 0.045 | [7] 0.008 | [8] -0.018 | IRAK-1-4 Inhibitor I -0.006

PTMA (UniProt P06454)
UniProt P06454, sequence (P06454 whole entry, looked up): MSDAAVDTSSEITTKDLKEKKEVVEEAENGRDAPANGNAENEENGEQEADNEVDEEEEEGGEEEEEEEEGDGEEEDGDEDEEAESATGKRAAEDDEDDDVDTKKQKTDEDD
inactive: erlotinib -0.002 | [1] 0.062 | [2] 0.067 | [3] -0.013 | [4] -0.002 | [5] 0.01 | [6] -0.017 | [7] -0.009 | [8] -0.017 | IRAK-1-4 Inhibitor I -0.037

PDIA4 (UniProt P13667)
UniProt P13667, sequence (P13667 whole entry, looked up): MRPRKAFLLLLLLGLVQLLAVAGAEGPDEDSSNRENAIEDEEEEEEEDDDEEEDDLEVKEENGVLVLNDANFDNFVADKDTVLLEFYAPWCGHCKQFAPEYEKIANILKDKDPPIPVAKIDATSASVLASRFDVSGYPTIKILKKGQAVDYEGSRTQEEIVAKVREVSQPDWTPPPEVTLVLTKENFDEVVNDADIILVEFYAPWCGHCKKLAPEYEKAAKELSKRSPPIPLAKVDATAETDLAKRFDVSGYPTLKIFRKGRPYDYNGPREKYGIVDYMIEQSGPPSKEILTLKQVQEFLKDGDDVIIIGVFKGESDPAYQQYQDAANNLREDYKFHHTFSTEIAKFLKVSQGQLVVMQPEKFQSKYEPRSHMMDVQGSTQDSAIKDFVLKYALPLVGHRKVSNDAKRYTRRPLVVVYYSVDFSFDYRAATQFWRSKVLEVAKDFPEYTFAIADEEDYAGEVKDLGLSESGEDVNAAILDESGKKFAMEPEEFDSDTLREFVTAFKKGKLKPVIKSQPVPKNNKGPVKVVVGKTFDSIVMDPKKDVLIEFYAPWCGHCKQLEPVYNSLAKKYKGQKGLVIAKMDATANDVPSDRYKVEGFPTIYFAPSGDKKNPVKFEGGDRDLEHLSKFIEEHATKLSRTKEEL
inactive: erlotinib -0.011 | [1] 0.062 | [2] 0.005 | [3] -0.017 | [4] -0.008 | [5] 0.006 | [6] 0 | [7] 0.04 | [8] 0.007 | IRAK-1-4 Inhibitor I -0.001

POLR2F (UniProt P61218)
inactive: erlotinib -0.05 | [1] -0.272 | [2] 0.069 | [3] -0.091 | [4] 0.033 | [5] 0.076 | [6] 0.01 | [7] 0.101 | [8] 0.019 | IRAK-1-4 Inhibitor I -0.052

PTPN6 isoform 4 (UniProt P29350)
inactive: erlotinib 0.054 | [1] 0.097 | [2] -0.03 | [3] -0.05 | [4] 0.047 | [5] 0.04 | [6] 0.033 | [7] -0.078 | [8] -0.224 | IRAK-1-4 Inhibitor I -0.073

PCBP2 (UniProt H3BRU6)
inactive: erlotinib 0.094 | [1] -0.272 | [2] 0.166 | [3] 0.061 | [4] -0.057 | [5] -0.034 | [6] -0.15 | [7] -0.196 | [8] -0.096 | IRAK-1-4 Inhibitor I 0.009

QKI (UniProt Q96PU8)
inactive: erlotinib -0.023 | [1] -0.018 | [2] -0.001 | [3] -0.005 | [4] 0.012 | [5] -0.029 | [6] 0.012 | [7] 0.005 | [8] -0.034 | IRAK-1-4 Inhibitor I 0.027

PDCD6IP (UniProt Q8WUM4)
inactive: erlotinib -0.016 | [1] 0.021 | [2] -0.036 | [3] 0 | [4] 0.108 | [5] 0.03 | [6] 0.013 | [7] 0.07 | [8] 0.012 | IRAK-1-4 Inhibitor I -0.094

PUS3 (UniProt Q9BZE2)
inactive: erlotinib -0.014 | [1] 0.043 | [2] -0.028 | [3] -0.048 | [4] 0.048 | [5] -0.006 | [6] -0.064 | [7] -0.028 | [8] 0.097 | IRAK-1-4 Inhibitor I -0.058

PUM1 isoform 3 (UniProt Q14671)
inactive: erlotinib -0.025 | [1] 0.051 | [2] 0.06 | [3] -0.028 | [4] 0.02 | [5] -0.052 | [6] -0.033 | [7] 0.01 | [8] 0.013 | IRAK-1-4 Inhibitor I 0.011

PRMT5 (UniProt O14744)
UniProt O14744, sequence (O14744 whole entry, looked up): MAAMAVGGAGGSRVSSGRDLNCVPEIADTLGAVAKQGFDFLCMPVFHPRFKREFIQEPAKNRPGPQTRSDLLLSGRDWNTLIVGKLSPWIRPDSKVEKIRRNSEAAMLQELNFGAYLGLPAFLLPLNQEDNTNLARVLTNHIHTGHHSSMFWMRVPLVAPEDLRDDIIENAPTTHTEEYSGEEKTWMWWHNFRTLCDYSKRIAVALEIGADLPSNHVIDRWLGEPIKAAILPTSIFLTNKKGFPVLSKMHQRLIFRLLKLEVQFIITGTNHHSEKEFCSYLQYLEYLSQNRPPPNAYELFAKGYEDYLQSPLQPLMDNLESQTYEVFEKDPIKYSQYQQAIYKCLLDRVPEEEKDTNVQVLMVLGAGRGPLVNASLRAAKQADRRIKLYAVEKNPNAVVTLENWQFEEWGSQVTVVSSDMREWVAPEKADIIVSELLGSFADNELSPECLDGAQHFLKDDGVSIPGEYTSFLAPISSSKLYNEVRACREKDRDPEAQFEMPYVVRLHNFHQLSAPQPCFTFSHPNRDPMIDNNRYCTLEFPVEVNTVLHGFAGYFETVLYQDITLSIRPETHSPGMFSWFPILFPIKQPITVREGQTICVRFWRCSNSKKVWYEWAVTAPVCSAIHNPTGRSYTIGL
inactive: erlotinib 0.002 | [1] 0 | [2] 0.032 | [3] 0.006 | [4] 0.007 | [5] 0.017 | [6] 0.017 | [7] 0.012 | [8] 0.019 | IRAK-1-4 Inhibitor I 0.003

PFN1 (UniProt P07737)
inactive: erlotinib -0.022 | [1] -0.017 | [2] 0.01 | [3] 0.019 | [4] -0.007 | [5] -0.006 | [6] 0.015 | [7] -0.002 | [8] 0.01 | IRAK-1-4 Inhibitor I -0.007

PICALM (UniProt Q13492)
UniProt Q13492, sequence (Q13492 whole entry, looked up): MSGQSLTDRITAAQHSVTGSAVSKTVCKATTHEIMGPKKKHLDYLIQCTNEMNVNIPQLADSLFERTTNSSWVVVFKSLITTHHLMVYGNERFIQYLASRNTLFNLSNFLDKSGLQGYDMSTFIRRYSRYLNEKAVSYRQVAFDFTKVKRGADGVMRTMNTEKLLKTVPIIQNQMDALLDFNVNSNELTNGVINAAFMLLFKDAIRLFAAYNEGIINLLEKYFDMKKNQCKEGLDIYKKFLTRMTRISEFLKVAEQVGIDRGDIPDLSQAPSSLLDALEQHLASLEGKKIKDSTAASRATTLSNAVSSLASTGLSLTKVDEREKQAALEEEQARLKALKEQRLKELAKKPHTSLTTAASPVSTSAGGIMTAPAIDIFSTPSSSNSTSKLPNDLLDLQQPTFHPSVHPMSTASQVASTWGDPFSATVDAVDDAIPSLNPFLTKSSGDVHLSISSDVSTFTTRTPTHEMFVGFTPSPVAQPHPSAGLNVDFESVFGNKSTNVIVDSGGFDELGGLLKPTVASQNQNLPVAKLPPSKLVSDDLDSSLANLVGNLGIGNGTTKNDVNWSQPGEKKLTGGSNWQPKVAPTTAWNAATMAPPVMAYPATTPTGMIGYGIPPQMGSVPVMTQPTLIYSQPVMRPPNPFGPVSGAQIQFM
inactive: erlotinib -0.019 | [1] -0.035 | [2] 0.02 | [3] -0.021 | [4] 0.01 | [5] -0.06 | [6] -0.014 | [7] -0.016 | [8] 0.001 | IRAK-1-4 Inhibitor I 0.026

PRIM2 (UniProt P49643)
inactive: erlotinib 0.05 | [1] -0.12 | [2] 0.032 | [3] 0.007 | [4] -0.006 | [5] 0.011 | [6] 0.005 | [7] -0.016 | [8] 0.017 | IRAK-1-4 Inhibitor I 0.027

PIK3C3 (UniProt Q8NEB9)
inactive: erlotinib 0.014 | [1] -0.059 | [2] 0.004 | [3] 0.017 | [4] 0.025 | [5] 0.009 | [6] 0.053 | [7] -0.084 | [8] 0.015 | IRAK-1-4 Inhibitor I 0.081

PCIF1 (UniProt Q9H4Z3)
inactive: erlotinib -0.011 | [1] 0.067 | [2] -0.008 | [3] 0.042 | [4] 0.102 | [5] -0.015 | [6] 0.014 | [7] -0.011 | [8] -0.033 | IRAK-1-4 Inhibitor I -0.041

PFDN2 (UniProt Q9UHV9)
inactive: erlotinib -0.055 | [1] -0.003 | [2] -0.038 | [3] 0.006 | [4] 0 | [5] -0.027 | [6] 0.071 | [7] 0.043 | [8] -0.026 | IRAK-1-4 Inhibitor I -0.015

PDAP1 (UniProt Q13442)
UniProt Q13442, sequence (Q13442 whole entry, looked up): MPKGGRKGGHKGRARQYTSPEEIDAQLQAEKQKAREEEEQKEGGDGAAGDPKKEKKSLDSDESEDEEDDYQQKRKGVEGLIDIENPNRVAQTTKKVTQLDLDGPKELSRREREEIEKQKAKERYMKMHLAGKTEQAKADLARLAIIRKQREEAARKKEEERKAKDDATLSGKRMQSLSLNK
inactive: erlotinib -0.01 | [1] -0.022 | [2] 0.02 | [3] -0.005 | [4] 0.001 | [5] -0.007 | [6] 0.023 | [7] 0.016 | [8] -0.012 | IRAK-1-4 Inhibitor I 0.026

PRC1 (UniProt O43663)
UniProt O43663, sequence (O43663 whole entry, looked up): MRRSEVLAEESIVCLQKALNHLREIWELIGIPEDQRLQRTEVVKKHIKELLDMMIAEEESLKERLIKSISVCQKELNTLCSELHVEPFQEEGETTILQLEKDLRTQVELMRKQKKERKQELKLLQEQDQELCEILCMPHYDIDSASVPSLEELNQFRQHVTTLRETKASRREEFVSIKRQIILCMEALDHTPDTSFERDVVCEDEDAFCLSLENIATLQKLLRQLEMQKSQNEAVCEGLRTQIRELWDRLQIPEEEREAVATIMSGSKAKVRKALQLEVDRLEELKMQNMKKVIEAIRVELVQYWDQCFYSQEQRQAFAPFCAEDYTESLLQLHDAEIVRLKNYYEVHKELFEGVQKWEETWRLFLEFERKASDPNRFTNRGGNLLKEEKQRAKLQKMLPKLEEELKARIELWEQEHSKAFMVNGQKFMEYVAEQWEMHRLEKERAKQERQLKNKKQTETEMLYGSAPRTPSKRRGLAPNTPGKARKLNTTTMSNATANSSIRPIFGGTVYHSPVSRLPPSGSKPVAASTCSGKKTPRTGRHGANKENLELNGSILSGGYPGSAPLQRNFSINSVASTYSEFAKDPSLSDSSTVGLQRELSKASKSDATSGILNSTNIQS
inactive: erlotinib 0.026 | [1] 0.027 | [2] 0.013 | [3] -0.026 | [4] -0.004 | [5] 0.059 | [6] -0.054 | [7] -0.011 | [8] 0.126 | IRAK-1-4 Inhibitor I 0.008

PMS2 (UniProt P54278)
UniProt P54278, sequence (P54278 whole entry, looked up): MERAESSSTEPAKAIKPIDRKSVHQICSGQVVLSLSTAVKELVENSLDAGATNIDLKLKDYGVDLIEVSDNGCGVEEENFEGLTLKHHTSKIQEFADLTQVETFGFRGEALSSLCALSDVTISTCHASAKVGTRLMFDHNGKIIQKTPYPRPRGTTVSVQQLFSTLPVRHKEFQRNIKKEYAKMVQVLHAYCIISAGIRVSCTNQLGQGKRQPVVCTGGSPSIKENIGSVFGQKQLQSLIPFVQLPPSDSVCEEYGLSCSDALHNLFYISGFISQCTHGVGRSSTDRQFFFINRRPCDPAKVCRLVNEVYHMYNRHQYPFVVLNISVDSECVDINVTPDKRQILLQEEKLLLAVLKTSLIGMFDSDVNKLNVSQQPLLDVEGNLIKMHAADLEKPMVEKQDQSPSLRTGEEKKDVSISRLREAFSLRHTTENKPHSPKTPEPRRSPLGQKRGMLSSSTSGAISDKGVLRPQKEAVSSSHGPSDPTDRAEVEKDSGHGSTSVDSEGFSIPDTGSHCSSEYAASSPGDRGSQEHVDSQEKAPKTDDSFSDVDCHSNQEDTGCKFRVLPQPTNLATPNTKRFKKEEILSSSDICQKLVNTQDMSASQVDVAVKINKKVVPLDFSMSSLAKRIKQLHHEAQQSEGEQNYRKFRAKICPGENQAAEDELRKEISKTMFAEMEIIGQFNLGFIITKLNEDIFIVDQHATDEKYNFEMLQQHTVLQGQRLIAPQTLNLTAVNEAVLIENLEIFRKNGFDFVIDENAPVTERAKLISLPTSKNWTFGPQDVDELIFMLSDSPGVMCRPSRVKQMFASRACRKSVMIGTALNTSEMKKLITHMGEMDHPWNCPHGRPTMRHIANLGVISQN
inactive: erlotinib 0.036 | [1] 0.012 | [2] -0.058 | [3] -0.005 | [4] -0.015 | [5] -0.028 | [6] -0.032 | [7] -0.013 | [8] 0.012 | IRAK-1-4 Inhibitor I 0.001

PRKCSH (UniProt K7ELL7)
inactive: erlotinib -0.01 | [1] -0.124 | [2] 0.004 | [3] -0.056 | [4] 0 | [5] -0.036 | [6] -0.061 | [7] -0.096 | [8] -0.038 | IRAK-1-4 Inhibitor I -0.039

PPP2R5B (UniProt Q15173)
inactive: erlotinib -0.026 | [1] 0.038 | [2] 0.056 | [3] -0.106 | [4] 0.123 | [5] 0 | [6] 0.052 | [7] -0.051 | [8] -0.042 | IRAK-1-4 Inhibitor I 0.016

PLA2G4B isoform 6 (UniProt P0C869)
inactive: erlotinib 0.099 | [1] 0.064 | [2] 0.048 | [3] -0.099 | [4] 0.023 | [5] 0.062 | [6] -0.021 | [7] -0.011 | [8] 0.026 | IRAK-1-4 Inhibitor I 0.065

PRKD3 (UniProt O94806)
inactive: erlotinib -0.041 | [1] 0.105 | [2] -0.123 | [3] -0.145 | [4] 0.039 | [5] 0.115 | [6] 0.123 | [7] -0.163 | [8] -0.115 | IRAK-1-4 Inhibitor I 0.053

PPT2 isoform 3 (UniProt Q9UMR5)
UniProt Q9UMR5, sequence (Q9UMR5 whole entry, looked up): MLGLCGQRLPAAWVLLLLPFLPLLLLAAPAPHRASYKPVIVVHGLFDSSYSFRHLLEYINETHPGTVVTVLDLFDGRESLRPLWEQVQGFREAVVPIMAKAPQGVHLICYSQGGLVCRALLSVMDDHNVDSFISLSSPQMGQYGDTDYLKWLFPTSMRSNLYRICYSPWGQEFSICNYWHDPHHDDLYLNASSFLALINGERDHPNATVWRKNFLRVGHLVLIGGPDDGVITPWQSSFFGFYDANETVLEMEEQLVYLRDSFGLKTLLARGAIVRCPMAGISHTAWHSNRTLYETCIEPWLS
inactive: erlotinib 0.038 | [1] -0.113 | [2] 0.001 | [3] 0.014 | [4] -0.012 | [5] -0.057 | [6] 0.042 | [7] 0.01 | [8] 0.043 | IRAK-1-4 Inhibitor I 0.122

POLR2G (UniProt P62487)
inactive: erlotinib 0.02 | [1] 0.012 | [2] 0.044 | [3] -0.005 | [4] 0.029 | [5] 0.022 | [6] 0.036 | [7] -0.002 | [8] 0.02 | IRAK-1-4 Inhibitor I 0.03

PTGES2 (UniProt Q9H7Z7)
inactive: erlotinib 0.008 | [1] 0.056 | [2] -0.133 | [3] 0.066 | [4] -0.054 | [5] 0.174 | [6] 0.162 | [7] 0.028 | [8] -0.023 | IRAK-1-4 Inhibitor I 0.161

PYCR2 (UniProt Q96C36)
inactive: erlotinib -0.013 | [1] 0.014 | [2] 0.011 | [3] -0.005 | [4] -0.013 | [5] 0.003 | [6] -0.04 | [7] 0.007 | [8] 0.01 | IRAK-1-4 Inhibitor I 0.031

PI4K2A (UniProt Q9BTU6)
UniProt Q9BTU6, sequence (Q9BTU6 whole entry, looked up): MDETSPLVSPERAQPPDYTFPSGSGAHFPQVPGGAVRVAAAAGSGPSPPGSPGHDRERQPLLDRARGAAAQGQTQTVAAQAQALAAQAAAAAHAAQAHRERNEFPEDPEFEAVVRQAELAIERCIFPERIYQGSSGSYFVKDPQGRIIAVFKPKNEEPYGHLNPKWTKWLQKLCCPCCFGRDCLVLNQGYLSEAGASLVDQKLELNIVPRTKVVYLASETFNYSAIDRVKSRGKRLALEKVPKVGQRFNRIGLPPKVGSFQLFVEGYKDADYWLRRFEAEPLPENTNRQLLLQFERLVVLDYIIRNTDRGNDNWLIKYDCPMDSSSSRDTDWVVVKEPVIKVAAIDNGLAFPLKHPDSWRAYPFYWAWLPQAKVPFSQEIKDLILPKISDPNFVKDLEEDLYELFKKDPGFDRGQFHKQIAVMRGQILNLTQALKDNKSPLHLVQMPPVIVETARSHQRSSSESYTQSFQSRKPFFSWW
inactive: erlotinib -0.013 | [1] -0.005 | [2] -0.041 | [3] 0.021 | [4] -0.003 | [5] 0.02 | [6] 0.063 | [7] 0.002 | [8] 0.058 | IRAK-1-4 Inhibitor I 0.003
